# Assay results taken from the supplement of paper PMC4466140.
# Key:
# Experiment in all cases: SPOT peptide array binding signal intensity (averaged, normalized) (arbitrary units (background-subtracted, floor 0; scale differs between SH3 domains)); higher = stronger binding of the SH3 domain to the peptide
# AgAbp1 = biological target: AgAbp1
# Method in brief: (§1)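 The binding signal is the normalized, background-subtracted spot intensity averaged over replicates; its arbitrary units differ between domains. It was obtained by incubating 10 μg/ml GST-fused SH3 domains from four yeast species overnight at 4°C in TBS-based blocking buffer on cellulose membranes with synthetic 15-mer peptides, cysteines replaced by serines, then detecting with anti-GST antibody, HRP anti-mouse secondary and luminol.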
# AgBbc1 = biological target: AgBbc1
# Method in brief: as §1
# AgBem1-D1 = biological target: AgBem1-D1
# Method in brief: as §1
# AgBzz1-D1 = biological target: AgBzz1-D1
# Method in brief: as §1
# AgBzz1-D2 = biological target: AgBzz1-D2
# Method in brief: as §1
# AgCyk3 = biological target: AgCyk3
# Method in brief: as §1
# AgFus1 = biological target: AgFus1
# Method in brief: as §1
# AgHof1 = biological target: AgHof1
# Method in brief: as §1
# AgHse1 = biological target: AgHse1
# Method in brief: as §1
# AgLsb1 = biological target: AgLsb1
# Method in brief: as §1
# AgLsb4 = biological target: AgLsb4
# Method in brief: as §1
# AgMyo5 = biological target: AgMyo5
# Method in brief: as §1
# AgNbp2 = biological target: AgNbp2
# Method in brief: as §1
# AgRvs167 = biological target: AgRvs167
# Method in brief: as §1
# AgSho1 = biological target: AgSho1
# Method in brief: as §1
# AgSla1-D1-D2 = biological target: AgSla1-D1-D2
# Method in brief: as §1
# AgSla1-D3 = biological target: AgSla1-D3
# Method in brief: as §1
# CaAbp1-D1 = biological target: CaAbp1-D1
# Method in brief: as §1
# CaAbp1-D2 = biological target: CaAbp1-D2
# Method in brief: as §1
# CaBbc1 = biological target: CaBbc1
# Method in brief: as §1
# CaBem1-D1 = biological target: CaBem1-D1
# Method in brief: as §1
# CaBzz1-D1 = biological target: CaBzz1-D1
# Method in brief: as §1
# CaBzz1-D2 = biological target: CaBzz1-D2
# Method in brief: as §1
# CaCyk3 = biological target: CaCyk3
# Method in brief: as §1
# CaFus1 = biological target: CaFus1
# Method in brief: as §1
# CaHof1 = biological target: CaHof1
# Method in brief: as §1
# CaHse1 = biological target: CaHse1
# Method in brief: as §1
# CaLsb1 = biological target: CaLsb1
# Method in brief: as §1
# CaLsb4 = biological target: CaLsb4
# Method in brief: as §1
# CaMyo5 = biological target: CaMyo5
# Method in brief: as §1
# CaNbp2 = biological target: CaNbp2
# Method in brief: as §1
# CaRvs167 = biological target: CaRvs167
# Method in brief: as §1
# CaRvs167-3 = biological target: CaRvs167-3
# Method in brief: as §1
# CaSho1 = biological target: CaSho1
# Method in brief: as §1
# CaSla1-D1-D2 = biological target: CaSla1-D1-D2
# Method in brief: as §1
# CaSla1-D3 = biological target: CaSla1-D3
# Method in brief: as §1
# ScAbp1 = biological target: ScAbp1
# Method in brief: as §1
# ScBbc1 = biological target: ScBbc1
# Method in brief: as §1
# ScBem1-D1 = biological target: ScBem1-D1
# Method in brief: as §1
# ScBzz1-D1 = biological target: ScBzz1-D1
# Method in brief: as §1
# ScBzz1-D2 = biological target: ScBzz1-D2
# Method in brief: as §1
# ScCyk3 = biological target: ScCyk3
# Method in brief: as §1
# ScFus1 = biological target: ScFus1
# Method in brief: as §1
# ScHof1 = biological target: ScHof1
# Method in brief: as §1
# ScHse1 = biological target: ScHse1
# Method in brief: as §1
# ScLsb1 = biological target: ScLsb1
# Method in brief: as §1
# ScLsb2 = biological target: ScLsb2
# Method in brief: as §1
# ScLsb3 = biological target: ScLsb3
# Method in brief: as §1
# ScLsb4 = biological target: ScLsb4
# Method in brief: as §1
# ScMyo3 = biological target: ScMyo3
# Method in brief: as §1
# ScMyo5 = biological target: ScMyo5
# Method in brief: as §1
# ScNbp2 = biological target: ScNbp2
# Method in brief: as §1
# ScPex13 = biological target: ScPex13
# Method in brief: as §1
# ScRvs167 = biological target: ScRvs167
# Method in brief: as §1
# ScSho1 = biological target: ScSho1
# Method in brief: as §1
# ScSla1-D1-D2 = biological target: ScSla1-D1-D2
# Method in brief: as §1
# ScSla1-D3 = biological target: ScSla1-D3
# Method in brief: as §1
# SpAbp1-D1 = biological target: SpAbp1-D1
# Method in brief: as §1
# SpBbc1 = biological target: SpBbc1
# Method in brief: as §1
# SpBzz1-D1 = biological target: SpBzz1-D1
# Method in brief: as §1
# SpBzz1-D2 = biological target: SpBzz1-D2
# Method in brief: as §1
# SpCyk3 = biological target: SpCyk3
# Method in brief: as §1
# SpHof1 = biological target: SpHof1
# Method in brief: as §1
# SpHof1-2 = biological target: SpHof1-2
# Method in brief: as §1
# SpHof1-3 = biological target: SpHof1-3
# Method in brief: as §1
# SpHse1 = biological target: SpHse1
# Method in brief: as §1
# SpLsb1 = biological target: SpLsb1
# Method in brief: as §1
# SpLsb4 = biological target: SpLsb4
# Method in brief: as §1
# SpMyo1 = biological target: SpMyo1
# Method in brief: as §1
# SpNbp2 = biological target: SpNbp2
# Method in brief: as §1
# SpPex13 = biological target: SpPex13
# Method in brief: as §1
# SpRvs167 = biological target: SpRvs167
# Method in brief: as §1
# SpSla1-D1-D2 = biological target: SpSla1-D1-D2
# Method in brief: as §1
# SpSla1-D3 = biological target: SpSla1-D3
# Method in brief: as §1
binder,measurement,setting,value
KTITLEVESSDTIDN,SPOT peptide array binding signal intensity,AgAbp1,0.5
same,SPOT peptide array binding signal intensity,AgBbc1,≤ 0
same,SPOT peptide array binding signal intensity,AgBem1-D1,≤ 0
same,SPOT peptide array binding signal intensity,AgBzz1-D1,≤ 0
same,SPOT peptide array binding signal intensity,AgBzz1-D2,≤ 0
same,SPOT peptide array binding signal intensity,AgCyk3,≤ 0
same,SPOT peptide array binding signal intensity,AgFus1,≤ 0
same,SPOT peptide array binding signal intensity,AgHof1,≤ 0
same,SPOT peptide array binding signal intensity,AgHse1,≤ 0
same,SPOT peptide array binding signal intensity,AgLsb1,≤ 0
same,SPOT peptide array binding signal intensity,AgLsb4,3
same,SPOT peptide array binding signal intensity,AgMyo5,≤ 0
same,SPOT peptide array binding signal intensity,AgNbp2,≤ 0
same,SPOT peptide array binding signal intensity,AgRvs167,1.5
same,SPOT peptide array binding signal intensity,AgSho1,≤ 0
same,SPOT peptide array binding signal intensity,AgSla1-D1-D2,2
same,SPOT peptide array binding signal intensity,AgSla1-D3,≤ 0
same,SPOT peptide array binding signal intensity,CaAbp1-D1,≤ 0
same,SPOT peptide array binding signal intensity,CaAbp1-D2,≤ 0
same,SPOT peptide array binding signal intensity,CaBbc1,≤ 0
same,SPOT peptide array binding signal intensity,CaBem1-D1,≤ 0
same,SPOT peptide array binding signal intensity,CaBzz1-D1,≤ 0
same,SPOT peptide array binding signal intensity,CaBzz1-D2,≤ 0
same,SPOT peptide array binding signal intensity,CaCyk3,≤ 0
same,SPOT peptide array binding signal intensity,CaFus1,≤ 0
same,SPOT peptide array binding signal intensity,CaHof1,≤ 0
same,SPOT peptide array binding signal intensity,CaHse1,≤ 0
same,SPOT peptide array binding signal intensity,CaLsb1,0.5
same,SPOT peptide array binding signal intensity,CaLsb4,≤ 0
same,SPOT peptide array binding signal intensity,CaMyo5,≤ 0
same,SPOT peptide array binding signal intensity,CaNbp2,≤ 0
same,SPOT peptide array binding signal intensity,CaRvs167,≤ 0
same,SPOT peptide array binding signal intensity,CaRvs167-3,2.5
same,SPOT peptide array binding signal intensity,CaSho1,≤ 0
same,SPOT peptide array binding signal intensity,CaSla1-D1-D2,≤ 0
same,SPOT peptide array binding signal intensity,CaSla1-D3,≤ 0
same,SPOT peptide array binding signal intensity,ScAbp1,1
same,SPOT peptide array binding signal intensity,ScBbc1,≤ 0
same,SPOT peptide array binding signal intensity,ScBem1-D1,≤ 0
same,SPOT peptide array binding signal intensity,ScBzz1-D1,8
same,SPOT peptide array binding signal intensity,ScBzz1-D2,≤ 0
same,SPOT peptide array binding signal intensity,ScCyk3,≤ 0
same,SPOT peptide array binding signal intensity,ScFus1,15
same,SPOT peptide array binding signal intensity,ScHof1,1
same,SPOT peptide array binding signal intensity,ScHse1,≤ 0
same,SPOT peptide array binding signal intensity,ScLsb1,≤ 0
same,SPOT peptide array binding signal intensity,ScLsb2,≤ 0
same,SPOT peptide array binding signal intensity,ScLsb3,≤ 0
same,SPOT peptide array binding signal intensity,ScLsb4,≤ 0
same,SPOT peptide array binding signal intensity,ScMyo3,≤ 0
same,SPOT peptide array binding signal intensity,ScMyo5,≤ 0
same,SPOT peptide array binding signal intensity,ScNbp2,≤ 0
same,SPOT peptide array binding signal intensity,ScPex13,≤ 0
same,SPOT peptide array binding signal intensity,ScRvs167,≤ 0
same,SPOT peptide array binding signal intensity,ScSho1,≤ 0
same,SPOT peptide array binding signal intensity,ScSla1-D1-D2,≤ 0
same,SPOT peptide array binding signal intensity,ScSla1-D3,10.2
same,SPOT peptide array binding signal intensity,SpAbp1-D1,≤ 0
same,SPOT peptide array binding signal intensity,SpBbc1,1
same,SPOT peptide array binding signal intensity,SpBzz1-D1,≤ 0
same,SPOT peptide array binding signal intensity,SpBzz1-D2,≤ 0
same,SPOT peptide array binding signal intensity,SpCyk3,≤ 0
same,SPOT peptide array binding signal intensity,SpHof1,≤ 0
same,SPOT peptide array binding signal intensity,SpHof1-2,≤ 0
same,SPOT peptide array binding signal intensity,SpHof1-3,≤ 0
same,SPOT peptide array binding signal intensity,SpHse1,≤ 0
same,SPOT peptide array binding signal intensity,SpLsb1,≤ 0
same,SPOT peptide array binding signal intensity,SpLsb4,≤ 0
same,SPOT peptide array binding signal intensity,SpMyo1,≤ 0
same,SPOT peptide array binding signal intensity,SpNbp2,≤ 0
same,SPOT peptide array binding signal intensity,SpPex13,≤ 0
same,SPOT peptide array binding signal intensity,SpRvs167,≤ 0
same,SPOT peptide array binding signal intensity,SpSla1-D1-D2,≤ 0
same,SPOT peptide array binding signal intensity,SpSla1-D3,≤ 0
NFKRLLPRDPSEKSS,SPOT peptide array binding signal intensity,CaNbp2,286
same,SPOT peptide array binding signal intensity,CaRvs167,6.33
same,SPOT peptide array binding signal intensity,CaRvs167-3,31.5
same,SPOT peptide array binding signal intensity,CaSho1,340
same,SPOT peptide array binding signal intensity,CaSla1-D1-D2,≤ 0
same,SPOT peptide array binding signal intensity,CaSla1-D3,1
same,SPOT peptide array binding signal intensity,ScAbp1,66.5
same,SPOT peptide array binding signal intensity,ScBbc1,≤ 0
same,SPOT peptide array binding signal intensity,ScBem1-D1,27
same,SPOT peptide array binding signal intensity,ScBzz1-D1,21
same,SPOT peptide array binding signal intensity,ScBzz1-D2,18
same,SPOT peptide array binding signal intensity,ScCyk3,105
same,SPOT peptide array binding signal intensity,ScFus1,308
same,SPOT peptide array binding signal intensity,ScHof1,3
same,SPOT peptide array binding signal intensity,ScHse1,2620
same,SPOT peptide array binding signal intensity,ScLsb1,1
same,SPOT peptide array binding signal intensity,ScLsb2,2
same,SPOT peptide array binding signal intensity,ScLsb3,83.5
same,SPOT peptide array binding signal intensity,ScLsb4,1
same,SPOT peptide array binding signal intensity,ScMyo3,2
same,SPOT peptide array binding signal intensity,ScMyo5,4.5
same,SPOT peptide array binding signal intensity,ScNbp2,35.5
same,SPOT peptide array binding signal intensity,ScPex13,3.5
same,SPOT peptide array binding signal intensity,ScRvs167,16.2
same,SPOT peptide array binding signal intensity,ScSho1,1040
same,SPOT peptide array binding signal intensity,ScSla1-D1-D2,35.5
same,SPOT peptide array binding signal intensity,ScSla1-D3,0.5
same,SPOT peptide array binding signal intensity,SpAbp1-D1,21
same,SPOT peptide array binding signal intensity,SpBbc1,1
same,SPOT peptide array binding signal intensity,SpBzz1-D1,17.5
same,SPOT peptide array binding signal intensity,SpBzz1-D2,0.5
same,SPOT peptide array binding signal intensity,SpCyk3,7
same,SPOT peptide array binding signal intensity,SpHof1,283
same,SPOT peptide array binding signal intensity,SpHof1-2,88
same,SPOT peptide array binding signal intensity,SpHof1-3,1360
same,SPOT peptide array binding signal intensity,SpHse1,2380
same,SPOT peptide array binding signal intensity,SpLsb1,≤ 0
same,SPOT peptide array binding signal intensity,SpLsb4,23
same,SPOT peptide array binding signal intensity,SpMyo1,7.25
same,SPOT peptide array binding signal intensity,SpNbp2,44
same,SPOT peptide array binding signal intensity,SpPex13,5
same,SPOT peptide array binding signal intensity,SpRvs167,19.3
same,SPOT peptide array binding signal intensity,SpSla1-D1-D2,0.5
same,SPOT peptide array binding signal intensity,SpSla1-D3,3
